Data as given in ChEMBL document CHEMBL3988442, “University of Dundee, Small-Polar-MMV Screening Library” (2021).
For part of these data: Potency and affinity values are given separately.

Legend:
Parameters in all cases: scale not given: direction of the effect not stated beside the values
[1] = molecular target: Protein translocase subunit SecA (Escherichia coli (strain K12)) (UniProt P10408); assay: Assay to Identify E. coli SecA ATPase Inhibitors; type: functional; conditions: 30 µM
[2] = molecular target: T1, Ubiquitin-activating enzyme e1, putative (Leishmania donovani (strain BPK282A1)) (UniProt E9BSI1); assay: Leishmania donovani Ubiquitin Activating Enzyme (LdE1); type: functional; conditions: 30 µM
T1 sequence (whole entry): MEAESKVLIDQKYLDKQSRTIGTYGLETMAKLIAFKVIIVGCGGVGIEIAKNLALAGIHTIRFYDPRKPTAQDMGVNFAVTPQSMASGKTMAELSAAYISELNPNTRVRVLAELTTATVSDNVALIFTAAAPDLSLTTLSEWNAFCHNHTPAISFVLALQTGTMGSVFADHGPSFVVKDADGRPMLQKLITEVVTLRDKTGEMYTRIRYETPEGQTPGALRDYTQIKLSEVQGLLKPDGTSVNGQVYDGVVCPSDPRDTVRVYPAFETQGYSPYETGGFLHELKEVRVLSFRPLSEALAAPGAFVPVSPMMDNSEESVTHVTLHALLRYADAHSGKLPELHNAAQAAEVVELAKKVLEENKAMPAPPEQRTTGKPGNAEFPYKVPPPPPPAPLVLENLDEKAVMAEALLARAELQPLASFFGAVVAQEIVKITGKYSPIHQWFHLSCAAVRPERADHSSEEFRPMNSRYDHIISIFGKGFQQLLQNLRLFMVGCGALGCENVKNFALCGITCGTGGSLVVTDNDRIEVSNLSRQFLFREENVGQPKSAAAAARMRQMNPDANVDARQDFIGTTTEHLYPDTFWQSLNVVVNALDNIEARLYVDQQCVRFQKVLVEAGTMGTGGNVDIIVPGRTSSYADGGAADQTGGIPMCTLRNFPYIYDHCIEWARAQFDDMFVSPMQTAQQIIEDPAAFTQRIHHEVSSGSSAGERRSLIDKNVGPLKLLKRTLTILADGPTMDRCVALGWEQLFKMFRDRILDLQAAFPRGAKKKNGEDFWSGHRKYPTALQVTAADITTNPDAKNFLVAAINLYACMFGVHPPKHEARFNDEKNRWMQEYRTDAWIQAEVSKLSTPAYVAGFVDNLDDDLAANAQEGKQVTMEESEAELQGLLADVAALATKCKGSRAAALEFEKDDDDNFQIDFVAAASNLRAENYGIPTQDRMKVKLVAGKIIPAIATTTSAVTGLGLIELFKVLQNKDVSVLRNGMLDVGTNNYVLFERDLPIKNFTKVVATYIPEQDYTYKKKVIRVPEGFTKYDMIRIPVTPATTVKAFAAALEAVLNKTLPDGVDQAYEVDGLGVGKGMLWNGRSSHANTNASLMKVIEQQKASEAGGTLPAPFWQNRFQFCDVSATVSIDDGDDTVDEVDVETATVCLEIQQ

[3] = molecular target: Sialic acid-binding Ig-like lectin 9 (Homo sapiens) (UniProt Q9Y336); assay: Hs-Siglec9 ALPHAscreen SOP 20170721; conditions: 10 µM
Sequence of Sialic acid-binding Ig-like lectin 9 (Homo sapiens) (Q9Y336 whole entry): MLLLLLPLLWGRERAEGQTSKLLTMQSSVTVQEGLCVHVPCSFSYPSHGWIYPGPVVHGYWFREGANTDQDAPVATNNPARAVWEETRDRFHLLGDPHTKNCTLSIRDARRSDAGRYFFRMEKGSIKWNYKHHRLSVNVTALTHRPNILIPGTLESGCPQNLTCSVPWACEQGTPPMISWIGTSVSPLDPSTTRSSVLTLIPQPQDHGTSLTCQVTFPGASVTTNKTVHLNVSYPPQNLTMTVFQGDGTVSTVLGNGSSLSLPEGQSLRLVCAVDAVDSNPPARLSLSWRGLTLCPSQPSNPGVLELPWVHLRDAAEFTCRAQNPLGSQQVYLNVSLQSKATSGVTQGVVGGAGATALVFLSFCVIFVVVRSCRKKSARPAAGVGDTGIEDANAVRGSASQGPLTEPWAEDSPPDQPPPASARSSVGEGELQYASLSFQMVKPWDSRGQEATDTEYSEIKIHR

Trypanosoma cruzi = assay: Trypanosoma cruzi phosphomannomutase and mannose-1-phosphate guanylyltransferase assay; type: functional; conditions: 10 µM
[4] = molecular target: T2, Arginase-2, mitochondrial (Homo sapiens) (UniProt P78540); assay: in vitro enzyme assay to detect the production of urea directly proportional to the activity of Arginase II; type: functional; conditions: 33.3 µM; further: in the data most compounds retested in dose-response had high values
T2 sequence (whole entry): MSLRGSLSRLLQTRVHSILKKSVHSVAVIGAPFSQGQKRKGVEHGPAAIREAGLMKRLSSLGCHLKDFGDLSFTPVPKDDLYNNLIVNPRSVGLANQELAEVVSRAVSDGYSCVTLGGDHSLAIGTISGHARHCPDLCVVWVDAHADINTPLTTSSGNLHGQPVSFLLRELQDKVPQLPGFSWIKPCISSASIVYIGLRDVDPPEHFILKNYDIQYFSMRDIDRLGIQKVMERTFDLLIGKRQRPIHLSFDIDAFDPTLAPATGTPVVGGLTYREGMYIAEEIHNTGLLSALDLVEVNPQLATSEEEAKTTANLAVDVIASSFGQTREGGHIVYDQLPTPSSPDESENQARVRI

[5] = molecular target: T3, Proteasome subunit beta (Trypanosoma cruzi) (UniProt O96673); assay: Trypanosoma cruzi proteasome chymotrypsin-like activity (TcProtChymo) assay.; further: in the data most compounds retested in dose-response had high values; type: functional; conditions: 9.37 µM
T3 sequence (whole entry): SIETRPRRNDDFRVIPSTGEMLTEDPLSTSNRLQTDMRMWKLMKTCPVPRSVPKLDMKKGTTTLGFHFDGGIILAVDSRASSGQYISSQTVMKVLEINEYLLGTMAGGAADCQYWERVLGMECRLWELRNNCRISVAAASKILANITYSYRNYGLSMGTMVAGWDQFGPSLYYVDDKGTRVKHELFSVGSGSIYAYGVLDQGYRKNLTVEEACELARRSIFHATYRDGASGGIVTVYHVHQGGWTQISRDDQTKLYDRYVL

Homo sapiens = species: Homo sapiens; assay: To identify inhibition of the IFN signalling (Jak-Stat) pathway via expression of an eGFP reporter gene under the control of an IFN-stimulated response element (ISRE) containing MxA promoter.; type: functional; conditions: 30 µM
[6] = molecular target: T4, Tyrosyl-tRNA synthetase, putative (Trypanosoma cruzi (strain CL Brener)) (UniProt Q4DSP6); assay: Trypanosoma cruzi tyrosyl tRNA synthetase (TcYRS) _High Tyrosine SOP; type: functional; conditions: 30 µM; further: in the data most compounds retested in dose-response had high values
T4 sequence (whole entry): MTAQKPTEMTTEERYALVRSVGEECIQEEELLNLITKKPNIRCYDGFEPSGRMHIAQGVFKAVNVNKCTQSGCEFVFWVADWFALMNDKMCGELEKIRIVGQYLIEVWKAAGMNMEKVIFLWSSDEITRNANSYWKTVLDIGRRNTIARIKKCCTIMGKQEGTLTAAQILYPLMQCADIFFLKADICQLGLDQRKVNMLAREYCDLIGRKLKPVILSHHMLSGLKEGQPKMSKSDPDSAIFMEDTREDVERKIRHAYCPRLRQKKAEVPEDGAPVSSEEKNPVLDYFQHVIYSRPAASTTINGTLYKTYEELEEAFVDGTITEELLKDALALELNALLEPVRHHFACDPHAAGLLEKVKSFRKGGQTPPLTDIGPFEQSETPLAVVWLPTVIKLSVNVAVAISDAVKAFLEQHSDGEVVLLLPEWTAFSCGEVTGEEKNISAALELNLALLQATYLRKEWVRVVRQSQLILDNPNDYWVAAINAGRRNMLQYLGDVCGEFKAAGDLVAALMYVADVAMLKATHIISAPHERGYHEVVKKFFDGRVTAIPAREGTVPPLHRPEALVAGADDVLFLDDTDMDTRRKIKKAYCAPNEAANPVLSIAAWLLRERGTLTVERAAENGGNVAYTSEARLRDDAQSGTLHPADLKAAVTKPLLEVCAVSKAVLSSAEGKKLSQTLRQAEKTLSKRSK

[7] = molecular target: T4, Tyrosyl-tRNA synthetase, putative (Trypanosoma cruzi (strain CL Brener)); assay: Trypanosoma cruzi tyrosyl tRNA synthetase (TcYRS) SOP; type: functional; conditions: 30 µM
[8] = molecular target: Chromo domain-containing protein 1 (Saccharomyces cerevisiae (strain ATCC 204508 / S288c) (Baker's yeast)) (UniProt P32657); assay: ScCHD-1 Enzyme Inhibition Assay; type: functional; conditions: 30 µM; further: in the data most compounds retested in dose-response had high values
Sequence of Chromo domain-containing protein 1 (Saccharomyces cerevisiae (strain ATCC 204508 / S288c) (Baker's yeast)) (P32657 whole entry, the tested form may be a part): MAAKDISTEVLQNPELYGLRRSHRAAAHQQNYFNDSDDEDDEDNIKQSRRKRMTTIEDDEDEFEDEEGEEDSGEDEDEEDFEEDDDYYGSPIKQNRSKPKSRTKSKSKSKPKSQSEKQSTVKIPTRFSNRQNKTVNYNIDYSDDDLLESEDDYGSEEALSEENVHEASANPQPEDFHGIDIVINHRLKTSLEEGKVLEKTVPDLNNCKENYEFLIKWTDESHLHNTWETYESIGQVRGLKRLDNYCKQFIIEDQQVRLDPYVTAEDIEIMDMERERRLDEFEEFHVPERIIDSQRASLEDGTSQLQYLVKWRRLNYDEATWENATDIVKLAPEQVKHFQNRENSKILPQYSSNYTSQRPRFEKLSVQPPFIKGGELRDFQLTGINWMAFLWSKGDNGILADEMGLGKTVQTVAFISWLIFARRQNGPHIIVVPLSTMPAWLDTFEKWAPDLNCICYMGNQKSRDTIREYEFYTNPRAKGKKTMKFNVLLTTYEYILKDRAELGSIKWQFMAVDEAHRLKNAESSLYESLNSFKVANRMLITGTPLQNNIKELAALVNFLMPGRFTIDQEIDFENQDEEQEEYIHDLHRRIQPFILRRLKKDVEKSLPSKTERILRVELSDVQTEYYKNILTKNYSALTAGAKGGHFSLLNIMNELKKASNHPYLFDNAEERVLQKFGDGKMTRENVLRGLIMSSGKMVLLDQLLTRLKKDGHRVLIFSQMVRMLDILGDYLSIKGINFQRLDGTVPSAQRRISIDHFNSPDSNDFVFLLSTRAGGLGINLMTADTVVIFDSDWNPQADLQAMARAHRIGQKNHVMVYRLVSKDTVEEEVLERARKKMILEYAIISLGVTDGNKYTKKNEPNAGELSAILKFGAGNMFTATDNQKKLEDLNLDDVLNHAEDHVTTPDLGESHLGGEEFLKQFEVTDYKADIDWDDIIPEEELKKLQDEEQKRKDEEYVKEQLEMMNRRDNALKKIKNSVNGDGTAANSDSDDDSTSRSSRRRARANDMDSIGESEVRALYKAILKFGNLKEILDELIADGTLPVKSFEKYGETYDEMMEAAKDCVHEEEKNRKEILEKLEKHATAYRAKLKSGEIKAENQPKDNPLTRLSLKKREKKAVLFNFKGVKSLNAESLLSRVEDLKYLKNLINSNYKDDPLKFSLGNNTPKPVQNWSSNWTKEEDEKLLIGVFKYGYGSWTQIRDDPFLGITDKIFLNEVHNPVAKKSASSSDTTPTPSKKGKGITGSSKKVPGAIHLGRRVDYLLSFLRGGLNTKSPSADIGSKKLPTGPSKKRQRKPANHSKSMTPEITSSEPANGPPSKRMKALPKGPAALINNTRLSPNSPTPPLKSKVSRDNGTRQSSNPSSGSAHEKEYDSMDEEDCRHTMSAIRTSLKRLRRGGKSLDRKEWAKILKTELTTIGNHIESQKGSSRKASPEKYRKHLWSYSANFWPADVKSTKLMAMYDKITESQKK

Sequence of Protein translocase subunit SecA (Escherichia coli (strain K12)) (P10408 whole entry): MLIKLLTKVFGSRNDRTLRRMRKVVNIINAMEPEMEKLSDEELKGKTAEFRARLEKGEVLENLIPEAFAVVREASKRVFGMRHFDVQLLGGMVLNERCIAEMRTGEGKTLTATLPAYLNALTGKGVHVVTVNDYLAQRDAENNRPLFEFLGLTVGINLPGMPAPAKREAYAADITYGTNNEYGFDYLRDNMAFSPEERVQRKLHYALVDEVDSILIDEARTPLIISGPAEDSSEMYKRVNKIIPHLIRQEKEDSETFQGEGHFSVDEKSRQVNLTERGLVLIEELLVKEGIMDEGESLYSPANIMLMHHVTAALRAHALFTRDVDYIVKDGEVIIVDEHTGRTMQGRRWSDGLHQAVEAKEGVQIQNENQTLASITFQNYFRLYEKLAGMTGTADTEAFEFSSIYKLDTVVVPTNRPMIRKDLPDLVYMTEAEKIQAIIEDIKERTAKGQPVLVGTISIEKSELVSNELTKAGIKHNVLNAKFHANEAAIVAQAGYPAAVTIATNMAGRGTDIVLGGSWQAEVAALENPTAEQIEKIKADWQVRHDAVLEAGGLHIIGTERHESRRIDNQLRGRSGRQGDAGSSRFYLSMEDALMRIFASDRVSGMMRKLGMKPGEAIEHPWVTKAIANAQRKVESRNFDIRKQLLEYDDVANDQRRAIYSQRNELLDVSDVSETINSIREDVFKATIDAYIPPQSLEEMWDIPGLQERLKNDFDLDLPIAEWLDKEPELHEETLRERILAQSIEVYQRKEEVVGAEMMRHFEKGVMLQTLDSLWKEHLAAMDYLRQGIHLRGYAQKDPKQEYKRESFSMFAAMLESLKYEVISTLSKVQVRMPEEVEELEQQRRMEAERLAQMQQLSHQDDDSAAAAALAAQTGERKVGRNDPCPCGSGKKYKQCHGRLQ

Row | SMILES | Percent Effect [1] [%] | Percent Effect [2] [%] | Percent Effect [3] [%] | Percent Effect (Trypanosoma cruzi) [%] | Percent Effect [4] [%] | Percent Effect [5] [%] | Percent Effect (Homo sapiens) [%] | Percent Effect [6] [%] | Percent Effect [7] [%] | Percent Effect [8] [%]
1 | CC(NC(=O)N1CCC(OCc2ccccc2)CC1)c1nncn1C (stereo not given) | -3.83 | 5.33 | -0.332 | 7.63 | 1.33 | 14.8 | 15.6 | 2.63 | 12.8 | -8.27
2 | O=C(COc1ccc2c(c1)CCC2)NS(=O)(=O)c1cncc(Br)c1 | -2.61 | 2.56 | 1.99 | 9.3 | -3.28 | 3.33 | 7.32 | -3.35 | 1.21 | 1.12
3 | CC(C)c1cc(C(F)(F)F)n2nc(CCC(=O)O)nc2n1 | 1.24 | 14.7 | -8.51 | -3.94 | 2.65 | 10.5 | 19.8 | 6.35 | 7.5 | -17.9
4 | CN(C)c1ncccc1CNS(=O)(=O)c1ccccc1F | -0.976 | 15.6 | -3.68 | -3.17 | 2.66 | 13.3 | 19.8 | 4.9 | 11.8 | -9.97
5 | O=C(C1CCC1)N1CCn2c(COc3ncccn3)nnc2C1 | -7.65 | 3.9 | -3.93 | -5.36 | -11.7 | 12.8 | 6.38 | 0.526 | 5.13 | -2.55
6 | O=C(NCC(=O)N1CCc2ccccc2C1)c1ccoc1 | -0.143 | 15.6 | -3.75 | -7.46 | 1.43 | 18.1 | 23.4 | 3.92 | 9.41 | -10.6
7 | Cn1nc2c(cc1=O)CN(Cc1nnc(C3CC3)o1)CC2 | -3.12 | 51.3 | -13.6 | -6.29 | 0.41 | 6.91 | 36.5 | -11 | -6.02 | -6.1
8 | Cc1cc(C)n(CC2CCCCN2CCCS(N)(=O)=O)n1 (stereo not given) | 1.22 | 18.7 | -2.13 | -2.01 | 4.88 | 12.8 | 8.38 | -0.526 | 7.69 | -8.39
9 | CC(C)N1CCN(C(=O)Nc2cnn(CC(N)=O)c2)CC1 | -3.33 | 17.9 | -17.7 | 9.67 | 0 | 11.7 | 5.26 | -3.35 | 22.9 | -6.52
10 | CC(C)CN1CCN(C)C2(CCN(Cc3ccsc3)CC2)C1=O | -3.52 | 6.49 | -3 | 0.188 | 1.83 | -2.49 | -6.74 | 7.73 | 10 | 1.23
11 | CCc1nc(CNCC2CCCN2c2cc(NC)ncn2)cs1 (stereo not given) | -1.05 | 0 | 1.02 | 9.48 | 1.64 | 6.91 | -11.3 | 3.35 | 6.02 | -3.49
12 | O=C(NCC1CCOC1)c1ccc(OCC(F)(F)F)nc1 (stereo not given) | -1.32 | 12.8 | 9.89 | -4.98 | 2.46 | 6.91 | 25.9 | 3.35 | 10.8 | -2.44
